The campaign covered roughly 5,700 compounds. About 85 (1%) were called active. Rule as the data show it: active = p53-positive nuclei above about 36% (passing the limit was not always enough); inactive = the rest. The entries come from a sample that favours actives as a whole.
Experiments:
[1] = nuclear p53 accumulation, HPV+ cells – imaging, p53-positive nuclei imaging, 24 h, 48 h (AID 1508601); details: 24/48 h
[2] = biological target: Cellular tumor antigen p53 (Homo sapiens) (UniProt P04637); test: as above; details: 24/48 h, stronger effect = higher value
Sequence of Cellular tumor antigen p53 (Homo sapiens) (P04637 whole entry, looked up): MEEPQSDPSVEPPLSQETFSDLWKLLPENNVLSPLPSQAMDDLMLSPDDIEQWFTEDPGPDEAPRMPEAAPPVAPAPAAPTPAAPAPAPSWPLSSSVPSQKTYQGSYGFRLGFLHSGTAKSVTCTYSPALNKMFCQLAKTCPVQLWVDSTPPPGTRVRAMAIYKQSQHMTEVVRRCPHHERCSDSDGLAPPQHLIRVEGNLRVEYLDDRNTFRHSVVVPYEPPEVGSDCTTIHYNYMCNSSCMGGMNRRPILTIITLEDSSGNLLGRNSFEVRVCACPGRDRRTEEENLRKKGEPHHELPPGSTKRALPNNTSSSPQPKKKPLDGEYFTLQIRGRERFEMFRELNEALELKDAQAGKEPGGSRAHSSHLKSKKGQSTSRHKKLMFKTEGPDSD

[3] = measured here: cell number at 24 h, Library stock concentration: 3.33 mM
[4] = measured here: cell number at 48 h, Library stock concentration: 3.33 mM
[5] = Library stock concentration: 3.33 mM
[6] = measured here: p53 positive nuclei at 24 h, Library stock concentration: 3.33 mM
[7] = measured here: cell number at 24 h, Library stock concentration: 10 mM
[8] = measured here: cell number at 48 h, Library stock concentration: 10 mM
[9] = Library stock concentration: 10 mM
[10] = measured here: p53 positive nuclei at 24 h, Library stock concentration: 10 mM
[11] = measured here: cell number at 24 h, concentration not given here
[12] = measured here: cell number at 48 h, concentration not given here
[13] = measured here: p53 positive nuclei at 24 h, concentration not given here

Question: With `Cc1cc(C)c(C=C2C(=O)Nc3ccccc32)[nH]1` as the compound, how does the nuclei count, normalised [1, 3] read?
Answer: Its nuclei count, normalised is 116%.

Question: What about the nuclei count, normalised [1, 4] of the same compound?
Answer: The nuclei count, normalised was 119%.

Question: And the p53-positive nuclei, normalised [2, 5]?
Answer: The p53-positive nuclei, normalised was -0.0521% (inactive).

Question: What about the p53-positive nuclei, normalised [2, 6] of the same compound?
Answer: Its p53-positive nuclei, normalised is -0.278%.

Question: For `COc1cc(=C2C=c3ccccc3=N2)[nH]c1=Cc1[nH]c(C)cc1C`, which nuclei count, normalised ([1]; measured here: cell number at 24 h, Library stock concentration: 80 uM) is on record?
Answer: Its nuclei count, normalised is 104%.

Question: And the nuclei count, normalised ([1]; measured here: cell number at 24 h, Library stock concentration: 400 uM)?
Answer: Its nuclei count, normalised is 82.2%.

Question: And the nuclei count, normalised ([1]; measured here: cell number at 24 h, Library stock concentration: 2 mM)?
Answer: The nuclei count, normalised was 74.9%.

Question: What about the nuclei count, normalised [1, 3] of the same compound?
Answer: Its nuclei count, normalised is 71.2%.

Question: What about the nuclei count, normalised [1, 7] of the same compound?
Answer: Its nuclei count, normalised is 65.9%.

Question: What about the nuclei count, normalised ([1]; measured here: cell number at 48 h, Library stock concentration: 80 uM) of the same compound?
Answer: The nuclei count, normalised was 101%.

Question: What about the nuclei count, normalised ([1]; measured here: cell number at 48 h, Library stock concentration: 400 uM) of the same compound?
Answer: Its nuclei count, normalised is 75.4%.

Question: And the nuclei count, normalised ([1]; measured here: cell number at 48 h, Library stock concentration: 2 mM)?
Answer: Its nuclei count, normalised is 60.3%.

Question: What about the nuclei count, normalised [1, 4] of the same compound?
Answer: Its nuclei count, normalised is 61.8%.

Question: And the nuclei count, normalised [1, 8]?
Answer: Its nuclei count, normalised is 52.6%.

Question: What about the p53-positive nuclei, normalised ([2]; Library stock concentration: 80 uM) of the same compound?
Answer: The p53-positive nuclei, normalised was 0.397% (inactive).

Question: What about the p53-positive nuclei, normalised ([2]; Library stock concentration: 400 uM) of the same compound?
Answer: Its p53-positive nuclei, normalised is 74% (active).

Question: And the p53-positive nuclei, normalised ([2]; Library stock concentration: 2 mM)?
Answer: Its p53-positive nuclei, normalised is 142% (active).

Question: And the p53-positive nuclei, normalised [2, 5]?
Answer: The p53-positive nuclei, normalised was 137% (active).

Question: And the p53-positive nuclei, normalised [2, 9]?
Answer: Its p53-positive nuclei, normalised is 105% (active).

Question: What about the p53-positive nuclei, normalised ([2]; measured here: p53 positive nuclei at 24 h, Library stock concentration: 80 uM) of the same compound?
Answer: The p53-positive nuclei, normalised was 0.165%.

Question: And the p53-positive nuclei, normalised ([2]; measured here: p53 positive nuclei at 24 h, Library stock concentration: 400 uM)?
Answer: Its p53-positive nuclei, normalised is 72.4%.

Question: What about the p53-positive nuclei, normalised ([2]; measured here: p53 positive nuclei at 24 h, Library stock concentration: 2 mM) of the same compound?
Answer: Its p53-positive nuclei, normalised is 167%.

Question: And the p53-positive nuclei, normalised [2, 6]?
Answer: The p53-positive nuclei, normalised was 159%.

Question: And the p53-positive nuclei, normalised [2, 10]?
Answer: The p53-positive nuclei, normalised was 137%.

Question: What does the source list for `Nc1ccn(C2C=C(CO)C(O)C2O)c(=O)n1` (stereo not drawn)?
Answer: nuclei count, normalised ([1]; measured here: cell number at 24 h, Library stock concentration: 500 nM): 108%; nuclei count, normalised ([1]; measured here: cell number at 24 h, Library stock concentration: 1.5 uM): 117%; nuclei count, normalised ([1]; measured here: cell number at 24 h, Library stock concentration: 4.6 uM): 110%; nuclei count, normalised ([1]; measured here: cell number at 24 h, Library stock concentration: 13.7 uM): 119%; nuclei count, normalised ([1]; measured here: cell number at 24 h, Library stock concentration: 41 uM): 115%; nuclei count, normalised ([1]; measured here: cell number at 24 h, Library stock concentration: 123 uM): 83.8%; nuclei count, normalised ([1]; measured here: cell number at 24 h, Library stock concentration: 370 uM): 70%; nuclei count, normalised ([1]; measured here: cell number at 24 h, Library stock concentration: 1.111 mM): 73.4%; nuclei count, normalised ([1]; measured here: cell number at 24 h, Library stock concentration: 3.333 mM): 65.6%; nuclei count, normalised [1, 7]: 65.3%; nuclei count, normalised ([1]; measured here: cell number at 48 h, Library stock concentration: 500 nM): 109%; nuclei count, normalised ([1]; measured here: cell number at 48 h, Library stock concentration: 1.5 uM): 111%; nuclei count, normalised ([1]; measured here: cell number at 48 h, Library stock concentration: 4.6 uM): 111%; nuclei count, normalised ([1]; measured here: cell number at 48 h, Library stock concentration: 13.7 uM): 117%; nuclei count, normalised ([1]; measured here: cell number at 48 h, Library stock concentration: 41 uM): 105%; nuclei count, normalised ([1]; measured here: cell number at 48 h, Library stock concentration: 123 uM): 67.3%; nuclei count, normalised ([1]; measured here: cell number at 48 h, Library stock concentration: 370 uM): 54.3%; nuclei count, normalised ([1]; measured here: cell number at 48 h, Library stock concentration: 1.111 mM): 57.7%; nuclei count, normalised ([1]; measured here: cell number at 48 h, Library stock concentration: 3.333 mM): 52.7%; nuclei count, normalised [1, 8]: 52%; p53-positive nuclei, normalised ([2]; Library stock concentration: 500 nM): -0.14% (inactive); p53-positive nuclei, normalised ([2]; Library stock concentration: 1.5 uM): -0.145% (inactive); p53-positive nuclei, normalised ([2]; Library stock concentration: 4.6 uM): 0.0813% (inactive); p53-positive nuclei, normalised ([2]; Library stock concentration: 13.7 uM): -0.00208% (inactive); p53-positive nuclei, normalised ([2]; Library stock concentration: 41 uM): -0.138% (inactive); p53-positive nuclei, normalised ([2]; Library stock concentration: 123 uM): 0.289% (inactive); p53-positive nuclei, normalised ([2]; Library stock concentration: 370 uM): -0.0266% (inactive); p53-positive nuclei, normalised ([2]; Library stock concentration: 1.111 mM): 0.668% (inactive); p53-positive nuclei, normalised ([2]; Library stock concentration: 3.333 mM): 0.138% (inactive); p53-positive nuclei, normalised [2, 9]: 0.496% (inactive); p53-positive nuclei, normalised ([2]; measured here: p53 positive nuclei at 24 h, Library stock concentration: 500 nM): 0.0935%; p53-positive nuclei, normalised ([2]; measured here: p53 positive nuclei at 24 h, Library stock concentration: 1.5 uM): -0.093%; p53-positive nuclei, normalised ([2]; measured here: p53 positive nuclei at 24 h, Library stock concentration: 4.6 uM): -0.13%; p53-positive nuclei, normalised ([2]; measured here: p53 positive nuclei at 24 h, Library stock concentration: 13.7 uM): 0.115%; p53-positive nuclei, normalised ([2]; measured here: p53 positive nuclei at 24 h, Library stock concentration: 41 uM): -0.0784%; p53-positive nuclei, normalised ([2]; measured here: p53 positive nuclei at 24 h, Library stock concentration: 123 uM): 0.089%; p53-positive nuclei, normalised ([2]; measured here: p53 positive nuclei at 24 h, Library stock concentration: 370 uM): 0.146%; p53-positive nuclei, normalised ([2]; measured here: p53 positive nuclei at 24 h, Library stock concentration: 1.111 mM): 0.68%; p53-positive nuclei, normalised ([2]; measured here: p53 positive nuclei at 24 h, Library stock concentration: 3.333 mM): 0.184%; p53-positive nuclei, normalised [2, 10]: 0.519%

Question: What does the source list for `CCCCC/C=C\C/C=C\C/C=C\CCCCCCC(=O)OC`?
Answer: nuclei count, normalised [1, 11]: 114%; nuclei count, normalised [1, 12]: 108%; p53-positive nuclei, normalised ([2]; concentration not given here): 0.0353% (inactive); p53-positive nuclei, normalised [2, 13]: 0.00725%

Question: What does the source list for `CCC(C)C(NC(=O)C(CCC(=O)O)NC(=O)C(CC(C)C)NC(=O)C1CN=C(C(N)C(C)C)S1)C(=O)NC1CCCCNC(=O)C(CC(N)=O)NC(=O)C(CC(=O)O)NC(=O)C(Cc2cnc[nH]2)NC(=O)C(Cc2ccccc2)NC(=O)C(C(C)CC)NC(=O)C(CCCN)NC1=O` (stereo not drawn)?
Answer: nuclei count, normalised [1, 3]: 97.5%; nuclei count, normalised [1, 4]: 99%; p53-positive nuclei, normalised [2, 5]: -0.136% (inactive); p53-positive nuclei, normalised [2, 6]: -0.227%

Question: With `C[C@]12CC[C@H]3c4ccc(O)cc4CC[C@H]3[C@@H]1CCC2=O` as the compound, how does the nuclei count, normalised [1, 3] read?
Answer: The nuclei count, normalised was 111%.

Question: What about the nuclei count, normalised [1, 4] of the same compound?
Answer: Its nuclei count, normalised is 121%.

Question: And the p53-positive nuclei, normalised [2, 5]?
Answer: The p53-positive nuclei, normalised was -0.0334% (inactive).

Question: What about the p53-positive nuclei, normalised [2, 6] of the same compound?
Answer: Its p53-positive nuclei, normalised is -0.211%.

Question: For `COC(=O)[C@]12CCC(C)(C)C[C@@H]1[C@@H]1C(=O)C=C3[C@]4(C)C=C(C#N)C(=O)C(C)(C)[C@@H]4CC[C@@]3(C)[C@]1(C)CC2`, which nuclei count, normalised [1, 3] is on record?
Answer: Its nuclei count, normalised is 36.3%.

Question: And the nuclei count, normalised [1, 4]?
Answer: The nuclei count, normalised was 29.9%.

Question: What about the p53-positive nuclei, normalised [2, 5] of the same compound?
Answer: Its p53-positive nuclei, normalised is 79.7% (active).

Question: And the p53-positive nuclei, normalised [2, 6]?
Answer: The p53-positive nuclei, normalised was 88.9%.

Question: Which nuclei count, normalised [1, 11] does the source give for `CCCCN=C(N)NO` here?
Answer: The nuclei count, normalised was 99.4%.

Question: And the nuclei count, normalised [1, 12]?
Answer: The nuclei count, normalised was 99.4%.

Question: What about the p53-positive nuclei, normalised ([2]; concentration not given here) of the same compound?
Answer: Its p53-positive nuclei, normalised is -0.143% (inactive).

Question: And the p53-positive nuclei, normalised [2, 13]?
Answer: Its p53-positive nuclei, normalised is -0.0268%.

Question: With `Cc1nc(N)sc1-c1ccnc(Nc2ccc(N3CCOCC3)cc2)n1` as the compound, how does the nuclei count, normalised [1, 3] read?
Answer: Its nuclei count, normalised is 40.5%.

Question: What about the nuclei count, normalised [1, 4] of the same compound?
Answer: The nuclei count, normalised was 28.3%.

Question: And the p53-positive nuclei, normalised [2, 5]?
Answer: The p53-positive nuclei, normalised was -0.214% (inactive).

Question: What about the p53-positive nuclei, normalised [2, 6] of the same compound?
Answer: The p53-positive nuclei, normalised was -0.143%.

From PubChem BioAssay AID1508601 (ICCB-Longwood Screening Facility, Harvard Medical School, 2020)
